Test results reported in a collection of fitness landscapes (doi:10.1016/j.celrep.2020.107928).
In all, about 81,000 sequences were measured (“one-hybrid fitness for binding NBS DNA”: median about -0.1, highest 2% from about 0.36 on). The list comes from a sample in which the highest values are over-represented; it also holds similar and randomly drawn sequences.

B1: Caulobacter ParB omega fusion; a variant is named by its letters at X, in order, B8GW30 (parent)
chain: MESVVVGEPGMSEGRRGLGRGLSALLGEVDAAPAQAPGEQLGGSREAPIEILQRNPDQPRRTFREEDLEDLSNSIREKGVLQPILVRPSPDTAGEYQIVAGERAWRAAQRAGLKTVPIMVRELDDLAVLEIGIIENVQRADLNVLEEALSYKVLMEKFERTQENIAQTIGKSXSHVANXMRLLXLPDEVQSYLVSGELTAXHARAIAAAADPVALAKQIIEGGLSVRETEALARKAPNLSAGKSKGGRPPRVKDTDTQALESDLSSVLGLDVSIDHRGSTGTLTITYATLEQLDDLCNRLTRGI

Variants of: B1
Assay: one-hybrid fitness for binding NBS DNA (the Noc-binding site; scaled: cognate 1, non-cognate 0); higher = stronger binding
Details: with NBS DNA site
Summary of the method: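 The reporter was HIS3, with the binding site 19 bp from the promoter, in E. coli USO used for bacterial one-hybrid selection of Caulobacter ParB libraries with four specificity codons randomised. Growth was on M9 lacking histidine, with 0.1 mM IPTG and 5 mM 3-AT, for 48 hours at 37°C. Illumina sequencing covered plasmids before and after selection; three replicate libraries were pooled and variants with under 10 reads dropped. A fitness score is the log change in variant-to-wild-type read ratio, rescaled to the cognate and non-cognate references.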

Variant | one-hybrid fitness for binding NBS DNA
VLSD | ≤ 0.2
DRYG | ≤ 0.2
SACR | ≤ 0.2
CRNI | ≤ 0.2
ARTS | ≤ 0.2
KRFT | 0.565
KRAT | 0.572
NRFT | ≤ 0.2
DRFT | ≤ 0.2
KCAT | ≤ 0.2
KRAH | ≤ 0.2
ERLC | ≤ 0.2
DGPR | ≤ 0.2
QMHG | ≤ 0.2
QMWT | 0.36
QMHT | 0.497
QTLK | ≤ 0.2
QMHQ | ≤ 0.2
QMET | 0.295
QMYT | 0.436
QMRT | 0.79
QTLT | 0.527
QMCT | 0.339
DMRT | ≤ 0.2

Variant | one-hybrid fitness for binding NBS DNA
KGMW | ≤ 0.2
IVAT | ≤ 0.2
PGEM | ≤ 0.2
MPVM | ≤ 0.2
GHRC | ≤ 0.2
NPHC | ≤ 0.2
QMST | 0.457
QPLT | ≤ 0.2
QMND | ≤ 0.2
QMAF | ≤ 0.2
QSLT | 0.327
QMDT | 0.345
QMSG | ≤ 0.2
QMNT | 0.52
QMAG | ≤ 0.2
QMAT | 0.505
QCLT | 0.487
QMSF | ≤ 0.2
CHMT | ≤ 0.2
EHDV | ≤ 0.2
SSEQ | ≤ 0.2
GTKR | 0.255
RILE | ≤ 0.2
RWLC | ≤ 0.2

Variant | one-hybrid fitness for binding NBS DNA
ADHS | ≤ 0.2
SITC | ≤ 0.2
TCAG | ≤ 0.2
QMPT | 0.312
QMIN | ≤ 0.2
QMLT | 0.395
QMIT | 0.402
QMGM | ≤ 0.2
QMLP | ≤ 0.2
QMQF | ≤ 0.2
QMGL | ≤ 0.2
QMLN | ≤ 0.2
QMQT | 0.392
QMGT | 0.447
QMQY | 0.223
HGKF | ≤ 0.2
ARGT | ≤ 0.2
PESN | ≤ 0.2
MRTC | ≤ 0.2
LKVF | ≤ 0.2
YDRK | ≤ 0.2
EANW | ≤ 0.2
QHSP | ≤ 0.2
QTSS | 0.522

Variant | one-hybrid fitness for binding NBS DNA
QMSP | ≤ 0.2
QTSN | 0.221
QMSH | ≤ 0.2
QTSP | ≤ 0.2
QMSS | 0.376
QPSS | ≤ 0.2
QHSH | ≤ 0.2
QHSS | 0.37
QSSS | 0.353
QCSS | 0.449
NGMI | ≤ 0.2
PSRF | ≤ 0.2
GSQF | ≤ 0.2
RLMM | ≤ 0.2
HSIS | ≤ 0.2
RMIR | 0.253
RMRR | 0.736
RMWR | 0.289
RMSR | 0.468
RMRP | ≤ 0.2
RMSP | ≤ 0.2
RMSN | ≤ 0.2
RMQG | ≤ 0.2
RMYR | 0.424

Variant | one-hybrid fitness for binding NBS DNA
RMQR | 0.411
RMQF | ≤ 0.2
RMPR | ≤ 0.2
RYMW | ≤ 0.2
MSPG | ≤ 0.2
AAPF | ≤ 0.2
KVSV | ≤ 0.2
SDKS | ≤ 0.2
WSYG | ≤ 0.2
SPGT | ≤ 0.2
PNYD | ≤ 0.2
KQNC | ≤ 0.2
VKNL | ≤ 0.2
FTGV | ≤ 0.2
QSPF | ≤ 0.2
TTVG | ≤ 0.2
GWPD | ≤ 0.2
RMLN | ≤ 0.2
RMLR | 0.431
RMLS | 0.309
RMAR | 0.46
RMHR | 0.503
RMGR | 0.479
RMHF | ≤ 0.2

Variant | one-hybrid fitness for binding NBS DNA
RMAD | ≤ 0.2
RMHM | ≤ 0.2
RMGN | ≤ 0.2
RMFR | 0.348
RMGH | ≤ 0.2
LIKT | ≤ 0.2
VQSV | ≤ 0.2
DCSG | ≤ 0.2
TPHH | ≤ 0.2
LLVG | ≤ 0.2
TAIG | ≤ 0.2
HVIC | ≤ 0.2
VVRW | ≤ 0.2
RMNR | 0.545
RMDR | ≤ 0.2
RMCR | 0.433
RMNN | ≤ 0.2
RMCN | ≤ 0.2
RMCH | ≤ 0.2
NAAS | ≤ 0.2
FAFL | 0.451
FAAL | ≤ 0.2
FAFR | 0.364
FARL | ≤ 0.2

Variant | one-hybrid fitness for binding NBS DNA
FAYR | ≤ 0.2
FAAR | ≤ 0.2
MKNR | ≤ 0.2
NTMM | ≤ 0.2
VTYY | ≤ 0.2
HWST | ≤ 0.2
WHPR | ≤ 0.2
RKLH | 0.227
RCLR | 0.416
RSLR | 0.339
RPLR | ≤ 0.2
RKLN | ≤ 0.2
RKLR | 0.525
VCVG | ≤ 0.2
QFIL | ≤ 0.2
QQYQ | ≤ 0.2
QQLQ | ≤ 0.2
QQRQ | 0.421
QQKQ | 0.493
QQAQ | ≤ 0.2
QQVQ | 0.395
QQVF | ≤ 0.2
QQSQ | ≤ 0.2
FDNG | ≤ 0.2

Variant | one-hybrid fitness for binding NBS DNA
NNAW | ≤ 0.2
YMTS | ≤ 0.2
GPQR | ≤ 0.2
YAEG | ≤ 0.2
QGWN | ≤ 0.2
VMDS | ≤ 0.2
LDDR | ≤ 0.2
SESE | ≤ 0.2
DLGS | ≤ 0.2
RFDT | ≤ 0.2
RFYT | ≤ 0.2
RPRT | ≤ 0.2
RIPT | ≤ 0.2
RAWT | 0.236
RIYT | 0.34
RART | 0.621
RFRT | 0.456
RCRT | 0.706
RERT | ≤ 0.2
RIRT | 0.615
RAYT | 0.353
PNYV | ≤ 0.2
RQPS | ≤ 0.2
SQNC | ≤ 0.2

Variant | one-hybrid fitness for binding NBS DNA
HISC | ≤ 0.2
LSFT | ≤ 0.2
TGSY | ≤ 0.2
KYSS | ≤ 0.2
CQDS | ≤ 0.2
RSYT | 0.322
RPYT | ≤ 0.2
RSRT | 0.602
RCYT | 0.517
RSIT | ≤ 0.2
RCDT | 0.266
CPVW | ≤ 0.2
KHGP | ≤ 0.2
QYFN | ≤ 0.2
QYAN | ≤ 0.2
QYFS | ≤ 0.2
QYFR | 0.366
QYAH | ≤ 0.2
QYAR | 0.517
INHG | ≤ 0.2
YKQS | ≤ 0.2
TADE | ≤ 0.2
RCLS | 0.396
RRLN | 0.23

Variant | one-hybrid fitness for binding NBS DNA
RPLS | ≤ 0.2
RRLD | ≤ 0.2
RRLS | 0.606
RRLH | 0.365
RCLH | ≤ 0.2
RRLP | ≤ 0.2
RSLS | 0.303
GLNS | ≤ 0.2
KRSF | ≤ 0.2
ASNS | ≤ 0.2
DKMS | ≤ 0.2
HKVM | ≤ 0.2
VYHT | ≤ 0.2
KGST | ≤ 0.2
WSCT | ≤ 0.2
QKAH | ≤ 0.2
QKFR | 0.435
QKFH | ≤ 0.2
QKFP | ≤ 0.2
QKAR | 0.606
QKAK | ≤ 0.2
GQKR | 0.201
SYQK | ≤ 0.2
QDDR | ≤ 0.2

Variant | one-hybrid fitness for binding NBS DNA
QIDR | 0.234
QINN | ≤ 0.2
QHNP | ≤ 0.2
QINR | 0.479
QSNP | ≤ 0.2
QSDR | 0.317
QHDR | 0.336
QPDR | ≤ 0.2
QCDR | 0.402
QHNR | 0.618
QSNR | 0.62
PRGP | ≤ 0.2
QLND | ≤ 0.2
QANR | 0.583
QLDR | 0.295
QADR | 0.314
QANN | ≤ 0.2
QFNR | 0.268
QPNR | 0.236
QLNR | 0.551
QCNR | 0.751
NTLI | ≤ 0.2
VIMF | ≤ 0.2
LAGN | ≤ 0.2

Variant | one-hybrid fitness for binding NBS DNA
EMRR | 0.21
ADQR | ≤ 0.2
FNIT | ≤ 0.2
RPMM | ≤ 0.2
GCIC | ≤ 0.2
QTRR | 1.15
DTRR | 0.303
QTDR | 0.483
QTDP | ≤ 0.2
QTNG | 0.286
NTRR | 0.235
QTYR | 0.691
QTNR | 0.936
QTNK | 0.304
PSTM | ≤ 0.2
IDSK | ≤ 0.2
HNGW | ≤ 0.2
VPAW | ≤ 0.2
YCQT | ≤ 0.2
TPGL | ≤ 0.2
LPPV | ≤ 0.2
HSKL | ≤ 0.2
ISKT | ≤ 0.2
IRNT | 0.451

Variant | one-hybrid fitness for binding NBS DNA
ICKS | ≤ 0.2
IRDT | ≤ 0.2
CRVT | ≤ 0.2
IRVT | ≤ 0.2
CRKT | 0.365
ISNT | ≤ 0.2
CCKT | ≤ 0.2
IRKD | ≤ 0.2
IRKT | 0.471
IRKS | 0.37
NWRM | ≤ 0.2
VPHA | ≤ 0.2
QWQG | ≤ 0.2
FVWR | ≤ 0.2
DGRN | ≤ 0.2
NANS | ≤ 0.2
VHVA | ≤ 0.2
KSLV | ≤ 0.2
